For assay [1], the system named is XIP peptide (Xip251-270) binding. In words: small-molecule binders of XIP peptide, primary screen, biochemical, small-molecule microarray, fluorescence 635/667 nm, 0.1 µg/mL protein (AID 1182). The following applies: fluorescent protein binding, 635 nm, higher = more signal, called active from +8 up or from −8 down.
The subject of a further assay is XIP peptide (Xip251-270). Put plainly: small-molecule binders of XIP peptide, primary screen, biochemical, small-molecule microarray, fluorescence 635/667 nm, 0.5 µg/mL protein (AID 1183). To be noted: small-molecule microarray binding, fluorescence 635 nm; higher = more signal.
Assay [2] is described as follows: Plasmodium falciparum growth inhibition, primary screen, strain 3D7, DAPI fluorescence, 100 nL (AID 1184).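 Further: parasites grown inside human red blood cells in medium with human serum.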 To be noted: P. falciparum 3D7 growth, 3 d, higher = more signal.
Assay [3] deals with Homeobox protein Hox-A13 (Mus musculus) (UniProt Q62424). Put plainly: inhibitors of HoxA13-DNA binding, primary screen, biochemical, fluorescence polarization, labeled oligonucleotide (AID 1185). The following applies: 15 min, higher = more signal, called active from +8 up or from −8 down. For orientation: Fluorescence polarisation rises when a labelled molecule tumbles more slowly, as on binding a larger partner.

Structures are written as SMILES. The source made the active and inactive calls.

Homeobox protein Hox-A13 (Mus musculus), sequence (Q62424 whole entry, looked up): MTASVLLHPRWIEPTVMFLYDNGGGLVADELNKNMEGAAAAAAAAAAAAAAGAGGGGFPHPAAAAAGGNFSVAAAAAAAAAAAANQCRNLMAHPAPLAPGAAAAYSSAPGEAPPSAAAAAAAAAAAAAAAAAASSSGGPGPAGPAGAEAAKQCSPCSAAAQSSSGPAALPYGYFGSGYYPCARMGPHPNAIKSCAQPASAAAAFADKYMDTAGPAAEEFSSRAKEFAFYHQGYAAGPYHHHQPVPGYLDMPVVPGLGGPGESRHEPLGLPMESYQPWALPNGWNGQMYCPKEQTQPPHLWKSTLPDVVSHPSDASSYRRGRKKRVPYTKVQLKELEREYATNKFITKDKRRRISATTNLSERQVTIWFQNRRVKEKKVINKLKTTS

Turning to `O=C(NN=C1C[C@@H](O)[C@@H](O)[C@@H]2[C@@H]3C(=O)N(c4ccc(F)cc4F)C(=O)[C@@H]3CC[C@@H]12)OCc1ccccc1`, the composite z-score is -0.269 (inactive) in assay [1] and 0.159 in the assay with XIP peptide (Xip251-270). The z-score in assay [2] is 0.823; in assay [3] it was -1.72 (inactive).
In the case of `COc1ccc(-c2nc3c(c4c2C[C@H](C)OC4)CN(CCC(C)C)CC3)cc1`, the values for the composite z-score (in assay [1]; in the assay on XIP peptide (Xip251-270)) were 0.731 (inactive) and 0.653, respectively. Also, the z-score is 0.888 in assay [2] and -5.51 (inactive) in assay [3].
Take `CC(=O)OC[C@H]1O[C@@H](ON=C[C@@H](C)[C@H](OCc2ccccc2)C(C)C)[C@H](OC(C)=O)[C@@H](OC(C)=O)[C@@H]1OC(C)=O`: the values for the composite z-score (in assay [1]; in the assay with XIP peptide (Xip251-270)) were -0.182 (inactive) and 0.0517, respectively. Also, the z-score in assay [2] is 0.317; in assay [3] it was -4.44 (inactive).
Turning to `O=C1[C@H]2[C@H]3[C@H](O)[C@H](O)CC(=NOCc4ccccc4)[C@H]3CC[C@H]2C(=O)N1C[C@@H]1CCCO1`, the composite z-score in assay [1] is -0.344 (inactive); with XIP peptide (Xip251-270) it was 0.567. Besides, the results for the z-score in assay [2] and in assay [3] were 0.319 and -1.68 (inactive), respectively.
For `CC(=O)OC[C@H]1O[C@H](CCON=C(C)CCC(=O)OC[C@H]2O[C@H](C#Cc3ccccc3)C=C[C@@H]2Oc2ccc(C)cc2)C=C[C@@H]1OC(C)=O`, the composite z-score in assay [1] is -0.365 (inactive); in the assay with XIP peptide (Xip251-270), 0.0804. Moreover, the z-score is 0.724 in assay [2] and -2.62 (inactive) in assay [3].
Consider `CC(CCN1CCc2nc(-c3ccccc3)c(-c3ccccc3)cc2C1)=NO[C@@H](C)c1cn([C@H](CO)Cc2ccccc2)nn1`, for which the composite z-score is -0.416 (inactive) in assay [1] and -0.346 in the assay on XIP peptide (Xip251-270). The z-score in assay [2] was -0.17; in assay [3], -4.81 (inactive).
`O=C1[C@H]2[C@H]3[C@H](O)[C@H](O)CC(=NOC[C@@H](O)COCc4ccco4)[C@@H]3CC[C@H]2C(=O)N1c1ccc(F)cc1F`: the composite z-score was -0.233 (inactive) in assay [1] and -0.103 with XIP peptide (Xip251-270). The z-score in assay [2] was -0.561; in assay [3] it was -4.05 (inactive).
For the molecule `CC(CCN1CCCCc2nc(C)c(C)cc21)=NOC(C)CN1CCCc2nc(C)c(C)cc21` (centres undefined), the composite z-score is 0.829 (inactive) in assay [1] and 0.731 in the assay on XIP peptide (Xip251-270). Further, the figures for the z-score in assay [2] and in assay [3] were 0.507 and -10.5 (active), respectively.
For the molecule `COC(=O)[C@@H]1CC[C@H](C)[C@@H](c2ccc(C)cc2)N1C(=O)c1ccc(C=NOC(C)CN2CCCCc3nc(C)c(C)cc32)cc1` (some centres undefined), the composite z-score is -0.206 (inactive) in assay [1] and 0.51 in the assay with XIP peptide (Xip251-270). The z-score was -1.76 in assay [2] and -3.03 (inactive) in assay [3].
As to `CCOC(=O)[C@H](Cc1ccccc1)NC(=O)CCC1CC(OC(=O)NCc2ccc3c(c2)OCO3)CC2(CCCC(COC(=O)NCc3cccc(C(F)(F)F)c3)O2)O1` (some centres undefined), the composite z-score is 0.19 (inactive) in assay [1] and 0.109 in the assay on XIP peptide (Xip251-270). Besides, the z-score in assay [2] is -2.01; in assay [3] it was -0.531 (inactive).
On to `CC(C)=CCCC(C)=CCON=C1[C@H]2CCn3c(=O)n(C)c(=O)n3[C@H]2[C@H](O)[C@@H]2O[C@H]12`, for which the composite z-score in assay [1] was 0.258 (inactive); in the assay with XIP peptide (Xip251-270), 0.246. The z-score in assay [2] was -1.55; in assay [3], -0.682 (inactive).
On to `O=C1[C@H]2[C@H]3[C@H](O)[C@H](O)CC(=NOCc4ccccc4)[C@@H]3CC[C@H]2C(=O)N1C1CCCCC1`, for which the results for the composite z-score (in assay [1]; with XIP peptide (Xip251-270)) were -0.112 (inactive) and 0.0602, respectively. Further, the z-score is -0.368 in assay [2] and -5.72 (inactive) in assay [3].
For the molecule `CCOC(=O)[C@H](Cc1ccccc1)NC(=O)CCC1CC(OC(=O)NCc2ccc3c(c2)OCO3)CC2(CCCC(COC(=O)NCc3ccccc3)O2)O1` (some centres undefined), the values for the composite z-score (in assay [1]; with XIP peptide (Xip251-270)) were -0.148 (inactive) and 0.389, respectively. The z-score in assay [2] is -1.76; in assay [3], -0.513 (inactive).
Turning to `CC(=O)O[C@H]1C2=C(C(=O)[C@@H]3O[C@@H]31)[C@H]1C(C)O[C@@H]2[C@@]23C(=O)[C@@H]4O[C@@H]4[C@@H](O)C2=CO[C@H](C)[C@@H]13` (some centres undefined), the values for the composite z-score (in assay [1]; in the assay with XIP peptide (Xip251-270)) were -0.179 (inactive) and -0.697, respectively. The values for the z-score in assay [2] and in assay [3] were -0.771 and -0.465 (inactive), respectively.
The matching figures for `O=C1C[C@@H](O)[C@@H](O)[C@@H]2[C@@H]3C(=O)N(c4cccc(Oc5ccccc5)c4)C(=O)[C@@H]3CC[C@@H]12`: -0.0811 (inactive), 0.726, -0.61 and -4.11 (inactive).
The matching figures for `CC(CCC(=O)OC[C@H]1O[C@H](C#Cc2ccccc2)C=C[C@@H]1Oc1ccc(C)cc1)=NOC[C@@H](O)COCc1ccco1`: -0.729 (inactive), -0.205, 0.177 and -3.65 (inactive).
As for `CCOC(=O)NN=C1C[C@@H](O)[C@@H](O)[C@@H]2[C@@H]3C(=O)N(C[C@@H]4CCCO4)C(=O)[C@@H]3CC[C@@H]12`, the composite z-score is 0.0985 (inactive) in assay [1] and -0.0422 in the assay on XIP peptide (Xip251-270). Also, the z-score in assay [2] is 0.839; in assay [3], 0.513 (inactive).
The matching figures for `O=C1[C@H]2[C@H]3[C@H](O)[C@H](O)CC(=NOCc4ccccc4)[C@@H]3CC[C@H]2C(=O)N1Cc1ccccc1`: -0.22 (inactive), -0.0597, 0.0087 and -0.38 (inactive).
On to `C[C@H](c1ccccc1)N1C(=O)[C@H]2[C@H]3[C@H](O)[C@H](O)CC(=O)[C@@H]3CC[C@H]2C1=O`, for which the composite z-score in assay [1] is 0.0518 (inactive); in the assay with XIP peptide (Xip251-270) it was 0.771. The z-score is 0.0307 in assay [2] and -1.84 (inactive) in assay [3].
Consider `CCOC(=O)[C@H](CC(C)C)NC(=O)CCC1CC(OC(=O)NCc2cccc3ccccc23)CC2(CCCC(COC(=O)NCCc3ccccc3OC)O2)O1` (some centres undefined), for which the values for the composite z-score (in assay [1]; with XIP peptide (Xip251-270)) were 1.05 (inactive) and 0.623, respectively. The z-score was -1.83 in assay [2] and -3.13 (inactive) in assay [3].
Consider `Cn1c(=O)n2n(c1=O)[C@H]1[C@H](O)[C@@H]3O[C@@H]3C(=NOC[C@@H](O)COCc3ccco3)[C@H]1CC2`, for which the composite z-score in assay [1] was 3.04 (inactive); in the assay on XIP peptide (Xip251-270), 0.265. The z-score in assay [2] is 0.192; in assay [3], 0.445 (inactive).

The values above are taken from PubChem BioAssay.
